In PubChem BioAssay AID1214 (Sanford-Burnham Center for Chemical Genomics, 2008) one finds activation factor data, which are given here for 95 compounds.

In all, about 190,000 compounds went through this assay and about 10 (0.005%) were called active. Only a sample is shown. Values without a mark were called inactive.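 Rule for the calls: active = activation factor of 2 or more at 20 µM, relative to plate controls; inactive = the rest.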

Mannose-6-phosphate isomerase (Homo sapiens), sequence (P34949 whole entry, looked up): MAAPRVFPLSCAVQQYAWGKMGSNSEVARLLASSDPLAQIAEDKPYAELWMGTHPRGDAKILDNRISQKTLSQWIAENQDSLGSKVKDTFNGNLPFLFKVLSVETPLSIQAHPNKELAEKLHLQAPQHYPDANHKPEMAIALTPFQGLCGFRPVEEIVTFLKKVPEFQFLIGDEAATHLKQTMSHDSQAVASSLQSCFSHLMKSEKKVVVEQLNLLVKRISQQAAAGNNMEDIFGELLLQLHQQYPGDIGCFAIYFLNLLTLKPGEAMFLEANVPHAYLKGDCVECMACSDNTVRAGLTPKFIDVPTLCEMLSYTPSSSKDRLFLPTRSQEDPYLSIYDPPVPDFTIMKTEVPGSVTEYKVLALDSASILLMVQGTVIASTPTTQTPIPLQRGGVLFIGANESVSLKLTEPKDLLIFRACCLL

The assay has as its target Mannose-6-phosphate isomerase (Homo sapiens) (UniProt P34949). The experiment in a line: activators of human PMI, primary screen, biochemical, fluorescence intensity, near-Km mannose 6-phosphate (AID 1214). As to conditions: purified human PMI, coupled resazurin fluorescence, 20 min; at 20 µM; hits give high values; 1 = vehicle control, 0 substrate-free wells. (In general: Resazurin is reduced to fluorescent resorufin, in cell work by metabolically active cells.)
Consider `CCOC(=O)c1c(C)[nH]c(C2=NNC(=NC(C)COC)SC2)c1C` (stereo not given), for which the activation factor was 1.3.
On to `Cc1cc(-c2n[nH]c(=S)n2-c2ccc(C)c(C)c2)no1`, for which the activation factor is 1.
For `CCC(=O)Nc1c(C)n[nH]c1C`, the activation factor was 0.9.
As for `Cc1ccc(OCc2n[nH]c(=S)n2-c2ccc(C)cc2)cc1`, the figure is 0.8; as for `CNc1nc(Nc2ccc(C)c(Cl)c2)nc(N)c1[N+](=O)[O-]`, 0.9; as for `O=C(NCCCNc1ccc([N+](=O)[O-])cc1Cl)c1ccccc1F`, 1.1.
In the case of `COc1ccc(/C=C(\NC(=O)c2ccc(OCC(C)C)cc2)C(=O)OCc2ccco2)cc1` it was 0.9; in that of `O=C1CCC/C(=N\NC(=O)NC2CCCCC2)C1`, 0.8; in that of `O=C(CSc1ccccc1)Nc1nnc(/C=C/c2ccccc2)s1`, 0.9.
In the case of `COC(=O)CNC(=O)c1ccc(OC2CCN(C(=O)C3CC3)CC2)cc1` it was 0.9; in that of `COc1cc(/C=C/C(=O)N2c3ccccc3Sc3ccc(C(F)(F)F)cc32)cc(OC)c1OC`, 0.9.
As to `O=C1/C(=C\c2ccccc2Cl)SC(=S)N1CCC(=O)N1CCCc2ccccc21`, the activation factor was 0.9.
As for `CNC(=O)NC(=O)CSc1nnc(-c2ccc(F)cc2)n1CC1CCCO1` (stereo not given), the activation factor is 1.
As for `Nc1cc(C(F)(F)F)ccc1N1CCOCC1`, the figure is 1; as for `COc1cc(C2C(N3C(=O)c4ccccc4C3=O)C(=O)N2c2ccc(C)c(C)c2)cc(OC)c1OC` (stereo not given), 0.9; as for `OCC(CO)(CO)NCc1ccc(-c2ccccc2)cc1`, 1.
Turning to `COc1ccc(Cl)cc1-n1c(C)cc(C(=O)OCC(=O)N2CC(=O)Nc3ccccc32)c1C`, the activation factor was 0.9.
Regarding `COc1cc(/C=N/NC(=O)CCc2n[nH]c(=O)[nH]c2=O)ccc1O`, the activation factor is 0.9.
With `COc1cccc(CN(C)CC(=O)Nc2ccccc2C(=O)Nc2ccccc2)c1`, the activation factor is 0.9.
Take `COc1ccccc1CNC(=O)COc1ccc(C)nc1[N+](=O)[O-]`: the activation factor is 1.1.
Take `O=C(N/N=C/c1ccc([N+](=O)[O-])o1)c1cn(-c2ccccc2)nc1-c1ccc(F)cc1`: the activation factor was 1.4.
Turning to `Cc1ccc(C)c(NC(=S)NNC(=S)Nc2ccc(C(C)C)cc2)c1`, the activation factor was 0.8.
In the case of `N=C1C(=O)OCC1c1ccccc1NC(=O)CN1CCCCC1` (stereo not given), the activation factor was 1.1.
Consider `C=CCOc1c(Br)cc(/C=N\n2nnnc2N)cc1OC`, for which the activation factor was 1.1.
For `O=C(Nc1cccnc1)c1cc2cc(Br)ccc2oc1=O`, the activation factor is 1.
In the case of `COCC(C)NC(=O)COc1nncc2ccccc12` (stereo not given) it was 1.2; in that of `C=CCN1C2CCCC1CC(NC(=S)Nc1cccc(OC)c1)C2` (stereo not given), 0.9; in that of `CCNC(=O)NNC(=O)C1CC(c2cccs2)=NO1` (stereo not given), 1.
Regarding `CCc1cccc(NC(=O)CCC(=O)O)c1`, the activation factor was 1.
For the compound `NC(=O)COC(=O)c1sc2cc(F)ccc2c1Cl`, the activation factor was 1.2.
Turning to `CCOC(=O)N1CCN(Cc2nc3ccc([N+](=O)[O-])cc3c(=O)n2-c2cccc(OC)c2)CC1`, the activation factor was 1.
`COc1ccccc1CNC(=O)C1Cc2ccccc2C(=O)O1` (stereo not given): the activation factor is 0.9.
Turning to `O=C(/C=C/c1ccccc1)Oc1coc(CSc2ncccn2)cc1=O`, the activation factor is 1.
As to `COc1ccc(Br)cc1CN(C)CC(=O)Nc1cc(Cl)cc(Cl)c1`, the activation factor is 0.8.
In the case of `Cc1ccc(/C([O-])=C(/C(=S)NCc2ccco2)[n+]2ccccc2)cc1[N+](=O)[O-]` it was 1; in that of `CN(C)/C=C(/C(=O)c1ccc(F)cc1)S(=O)(=O)c1ccc(F)cc1`, 1.2; in that of `O=S(=O)(c1ccc2c(c1)OCCO2)N1CCc2ccccc21`, 0.9.
`N#C/C(C(=S)Nc1ccccc1)=C1/NN=C(N2CCOCC2)N1c1ccccc1`: the activation factor is 1.
As to `CCN(CC)S(=O)(=O)c1ccc(N2CCOCC2)c(NC(=O)C2COc3ccccc3O2)c1` (stereo not given), the activation factor is 1.
As for `COc1ccc(NC(=O)CN(Cc2ccccc2)S(C)(=O)=O)cc1OC`, the figure is 0.9.
Regarding `COc1ccccc1N(CC(=O)Nc1ccc(C(F)(F)F)cc1)S(C)(=O)=O`, the activation factor was 1.
As for `O=C(Cc1cccs1)N(CC1CCCO1)C1(C(=O)NC2CCCCC2)CCCCC1` (stereo not given), the figure is 1.1; as for `O=C(OCC1O[C@@H](OC(=O)c2cc(O)c(O)c(O)c2)[C@@H](OC(=O)c2cc(O)c(O)c(O)c2)[C@@H](OC(=O)c2cc(O)c(O)c(O)c2)[C@@H]1OC(=O)c1cc(O)c(O)c(O)c1)c1cc(O)c(O)c(O)c1` (stereo not given in full), 0.4; as for `CC[n+]1c(C)n(-c2ccccc2)c2ccc(NC(C)=O)cc21`, 0.5.
In the case of `Cc1c(C(=O)Nc2cccc(Cl)c2)cn2c(nc3ccccc32)c1C#N` it was 1.1; in that of `O=C(NCC(=O)N(CC1CCCO1)C(C(=O)NC1CCCCC1)c1ccccc1)c1ccco1` (stereo not given), 1.1.
As to `CC(C)(C)C1CCC(=NNC(=O)c2cc(-c3ccccc3)n[nH]2)CC1` (stereo not given), the activation factor was 1.
Regarding `O=C(CSc1cccc[n+]1[O-])NCCCc1ccccc1`, the activation factor was 1.
Consider `O=c1cc(CO)oc(C(Nc2cccc([N+](=O)[O-])c2)c2ccccn2)c1O` (stereo not given), for which the activation factor was 1.
In the case of `O=S(=O)(ON(c1ccccc1)S(=O)(=O)c1ccccc1)c1ccccc1` it was 1.1; in that of `COc1ccc(CCNC(=O)COC(=O)C2CCCCC2)cc1`, 0.9.
With `NS(=O)(=O)c1ccc(NC(=S)NC(=O)c2cccnc2)cc1`, the activation factor was 1.
Regarding `CCCCN1C(=O)/C(=C/C=C2/C=Cc3ccccc3N2CC)SC1=S`, the activation factor was 0.7.
In the case of `CCOC(=O)c1ccccc1NC(=S)N1CCC(C(N)=O)CC1` it was 1; in that of `O=C(CN1C(=O)/C(=C\c2ccccc2F)SC1=S)Nc1nc2ccccc2s1`, 0.8; in that of `COC(=O)C(=Nc1ccccc1)/C(C(=O)C(=O)N(C)c1ccccc1)=C(\O)c1ccc(Cl)cc1`, 1.2.
As for `COC(=O)C1=C(N)Oc2c(oc(CO)cc2=O)C1c1c(F)cccc1Cl` (stereo not given), the activation factor was 1.1.
Regarding `O=C(CCC1CCCN(C(=O)Cc2ccc(F)cc2)C1)N1CCN(c2ccccn2)CC1` (stereo not given), the activation factor is 1.
As for `CCOC(=O)CCCNC(=O)COC(=O)/C=C/c1ccc2c(c1)OCO2`, the activation factor is 1.1.
Take `COc1ccc(CCNC(=O)c2ccc(CS(=O)(=O)c3ccc(Br)cc3)o2)cc1OC`: the activation factor was 1.
As for `CC(C)CCN1CCN(C/C=C/c2ccco2)CC1CCO` (stereo not given), the figure is 0.8.
For the compound `CCOC(=O)c1ccc(NNC(C)=O)c([N+](=O)[O-])c1`, the activation factor is 0.9.
Regarding `CC(=O)c1ccc(NC(=S)N(Cc2ccccc2)C(C)C2CC2)cc1` (stereo not given), the activation factor was 0.8.
As for `O=C(CN1CCCC1)N1CCN(c2ccccc2)CC1`, the figure is 0.8.
Regarding `O=C(CC1C(=O)NCCN1Cc1ccc(-c2ccccc2)cc1)NCc1ccncc1` (stereo not given), the activation factor is 1.
Take `CCOc1ccc(-n2c(SCC(=O)NC3CCS(=O)(=O)C3)nnc2-c2cccnc2)cc1` (stereo not given): the activation factor is 1.
As for `O=C(Nc1ccc(N2CCOCC2)cc1)c1ccc2c(c1)OCO2`, the figure is 0.9; as for `CCC1CCCCN1C(=O)CSc1nc(C)cc(C)n1` (stereo not given), 1.
For the compound `CCCOC(=O)c1ccc(N2C(=O)c3ccccc3C2=O)cc1`, the activation factor is 1.
In the case of `O=C(CSc1ccc([N+](=O)[O-])cn1)Nc1ccc(N2CCOCC2)c(Cl)c1`, the activation factor was 1.
For `COc1ccc(-c2cc(C(=O)NCCCn3ccnc3)no2)cc1`, the activation factor is 1.
`Cc1cccc(C)c1NC(=S)N(Cc1cccnc1)Cc1ccccc1Cl`: the activation factor was 0.9.
On to `COc1ccc(/C=C/CN2CCCC(C(=O)c3cc(F)ccc3F)C2)cc1` (stereo not given), for which the activation factor was 1.
Turning to `O=c1c2sccc2nc(SCc2cc(=O)n3ccccc3n2)n1-c1ccc(Br)cc1`, the activation factor was 0.9.
In the case of `O=C1CS(=O)CN1c1ccc(Oc2ccccc2)cc1` (stereo not given) it was 1; in that of `CC(=C/c1ccccc1)/C=N/NC(=O)c1cc(C)oc1C`, 0.9; in that of `CN1C(=O)C(CC(=O)Nc2ccccc2)S/C1=N/c1nccs1` (stereo not given), 1.
`CC(/C=C/C1(O)C(C)CC(=O)CC1(C)C)OC1OC(CO)C(O)C(O)C1O` (stereo not given): the activation factor was 0.9.
In the case of `CCN(C(=O)COC(=O)c1ccc(COc2ccc3c(C)cc(=O)oc3c2)cc1)C1CCS(=O)(=O)C1` (stereo not given) it was 1.
Regarding `CCOC(=O)c1cc2c(=O)n3ccccc3nc2n(CC(C)C)c1=NC(=O)c1c(-c2c(F)cccc2Cl)noc1C`, the activation factor is 1.
In the case of `CCOc1ccc2nc(NCCNC(=O)C(C)(C)C)c(C)cc2c1` it was 1.
`Cc1cccc(N(C(=O)Cc2cccs2)C(C(=O)NCc2ccco2)c2ccncc2)c1` (stereo not given): the activation factor is 0.9.
With `COc1ccc(Cl)cc1NC(=O)NC(C)C(C)(C)C` (stereo not given), the activation factor is 0.9.
On to `CC(C)CCN1CCN(Cc2cn[nH]c2C2CCCCC2)CC1CCO` (stereo not given), for which the activation factor is 1.
Consider `Cc1cccc(NC(=O)/C=C/c2ccc3c(c2)OCO3)n1`, for which the activation factor was 0.9.
In the case of `CC1=CC(=C(C#N)c2nc3ccccc3s2)C=C(C)N1c1ccc(F)cc1F`, the activation factor is 0.7.
Turning to `COc1cccc(/C=C/C(=O)Nc2ccc3c(c2)OCCO3)c1`, the activation factor was 1.1.
Regarding `Cc1c(NC(=S)NCc2ccc(F)cc2)cccc1[N+](=O)[O-]`, the activation factor was 0.8.
As for `Cc1ccc(-c2nn(-c3ccccc3)cc2/C=C/C(=O)Nc2cccc(S(N)(=O)=O)c2)cc1`, the figure is 0.9.
As to `COc1ccc(NC(=S)N2CCCC(CO)C2)c(OC)c1` (stereo not given), the activation factor was 1.
`COC(=O)c1c(C(=O)OC)c(-c2cccc(C)c2)n2c1CS(=O)C2` (stereo not given): the activation factor was 0.9.
For the compound `CCOC(=O)C1(O)CC(C)=NN1C(=O)c1cccc(Br)c1` (stereo not given), the activation factor was 1.1.
`Cc1ccc(-n2cc(CN(C)Cc3nccn3C)c(-c3cccc(C)c3)n2)cc1`: the activation factor is 0.8.
As for `O=C(CCNC(=O)c1ccc([N+](=O)[O-])cc1)Nc1ccccc1N1CCOCC1`, the activation factor is 1.
As for `CCCC(O)(CCC)C(=O)NN(C(=O)CCl)c1cccc(C)c1`, the figure is 1.1.
